Molecular target: Calmodulin-1 (Homo sapiens) (UniProt P0DP23)
Assay: small molecules binding Ca-loaded calmodulin-1 – biochemical, small-molecule microarray, Cy5-labelled CALM1, plus calcium, artefact control for SMM control-protein annotation, profiling panel (AID 1112);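 also: score merges spot fluorescence with signal to noise from triplicate slides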
Settings: Cy5-CALM1 binding fluorescence, higher = more signal

In order of rising composite z-score:
1. C=CCC(OC(C)=O)[C@@H]1[C@@H](N(Cc2cc3ccccc3o2)C(=O)Cc2ccc(F)cc2)c2cc(OCCCO)ccc2N1C(=O)c1ccc2ccccc2n1 (some centres not stated)  -0.12
2. C=CCOC(=O)[C@@H]1[C@H]2C(=O)O[C@H](c3ccccc3)[C@H](c3ccccc3)N2[C@H](c2ccc(OCCOC(=O)[C@H]3C[C@H]4C(=O)N[C@@H](CCCC[N+](C)(C)C)C(=O)N4[C@H]3c3ccc(O)cc3)cc2)[C@@]12C(=O)Nc1ccc(I)cc12  -0.116
3. CC(C)CN1C(=O)[C@@]2(c3ccc([N+](=O)[O-])cc3)CC(=O)N(CC34CC5CC(CC(C5)C3)C4)[C@@H]2c2ccc(CO)cc21  0.0047
4. [N-]=[N+]=Nc1ccccc1[C@@H]1OC(c2ccc(OCCCO)cc2)=N[C@]1(CCS(=O)(=O)c1ccccc1)C(=O)NCCN1CCOCC1  0.0093
5. C=C(CCCC)/C(=C/C[C@@H](OC(C)=O)c1ccc(CO)o1)c1cc(C(=O)OC)ccc1OC  0.0443
6. COc1ccc([Si](C)(C)[C@@H]2[C@@H](CCO)O[C@]3(C(=O)N(Cc4cccc(N5C(=O)c6cccc7cccc5c67)c4)c4ccccc43)[C@H]2C)cc1  0.978
7. COC(=O)C1(Cc2ccccc2)C=C2C(=C(C(C)C)C(=O)C2C)CN1 (configuration not stated)  1.54

Test system: not listed separately
Assay: probe aWnt5a binding to arrayed compounds – biochemical, biotinylated probe, 635/667 nm fluorescence, primary screen (AID 1113);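 also: score merges 667 nm fluorescence intensity with signal-to-noise per printed feature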
Settings: small-molecule microarray, higher = more signal

In order of rising composite z-score:
1. O=C1O[C@@H](c2ccccc2)[C@@H](c2ccccc2)N2[C@@H](c3ccc(O)cc3)[C@]3(C(=O)Nc4ccc(C#CCCO)cc43)[C@@H](C(=O)NC[C@H](O)c3ccccc3)[C@H]12  -0.243
2. O=c1cccc(-c2cccc(Cl)c2)o1  -0.228
3. C=C(C(=O)CC[C@H](OC(C)=O)c1cccc(OCCO)c1)C(C)C  -0.206
4. CC(=O)NCCCC[C@@H]1NC(=O)[C@@H]2C[C@H](C(=O)O)[C@H](c3ccc(O)cc3)N2C1=O  -0.184
5. CC1CC/C=C\[C@H]2OC34C=CCN(C(C)C)C(=O)[C@H]3N(CCCCCO)C(=O)[C@@H]4C2C(=O)O1 (some centres not stated)  -0.178
6. O=C1O[C@@H](c2ccccc2)[C@@H](c2ccccc2)N2[C@@H](c3ccccc3OCCO)[C@]3(C(=O)Nc4ccccc43)[C@@H](C(=O)NC[C@H](O)c3ccccc3)[C@H]12  -0.152
7. CC(C)CN1C(=O)[C@@]2(c3ccc([N+](=O)[O-])cc3)CC(=O)N(CC34CC5CC(CC(C5)C3)C4)[C@@H]2c2ccc(CO)cc21  -0.152
8. CC(C)(C)OC(=O)CC[C@]1(C(=O)O)N=C(c2ccc(OCCCO)cc2)O[C@H]1c1ccccc1CN=[N+]=[N-]  -0.136
9. CCOC(=O)C[C@H]1[C@H](OC(=O)c2ccccc2-c2ccccc2)[C@@H](NC(=O)CC(C)C)c2cc(OCCCO)ccc2N1C(=O)c1ccc2ccccc2n1  -0.124
10. COCCOC(=O)N1C(=O)[C@@]2(c3cc(C#CC4(O)CCCCCC4)ccc31)[C@H](c1ccccc1OCCO)N1[C@H](c3ccccc3)[C@H](c3ccccc3)OC(=O)[C@H]1[C@@H]2C(N)=O  -0.101
11. C[C@]1(C(=O)NC2CC2)c2ccccc2C(=O)N(Cc2ccc(OC(F)(F)F)cc2)[C@H]1c1ccc(CO)cc1  -0.0792
12. C=C(CCCC)/C(=C/C[C@@H](OC(C)=O)c1ccc(CO)o1)c1cc(C(=O)OC)ccc1OC  -0.0758
13. COc1ccc([Si](C)(C)[C@@H]2[C@@H](CCO)O[C@]3(C(=O)N(Cc4cccc(N5C(=O)c6cccc7cccc5c67)c4)c4ccccc43)[C@H]2C)cc1  -0.0758
14. COCC(=C=CC[C@H](O)c1ccc(OCCO)cc1)C[C@H](O)COCc1ccccc1  -0.0718
15. COCCOC(=O)N1C(=O)[C@@]2(c3cc(C#CC4=CCCCC4)ccc31)[C@H](C(=O)N1CCN(c3ncccn3)CC1)[C@H]1C(=O)O[C@H](c3ccccc3)[C@H](c3ccccc3)N1[C@@H]2c1ccc(O)cc1  -0.0685
16. COCCOC(=O)N1C(=O)[C@@]2(c3cc(C#CC4=CCCCC4)ccc31)[C@H](c1ccc(O)cc1)N1[C@H](c3ccccc3)[C@H](c3ccccc3)OC(=O)[C@H]1[C@@H]2C(=O)Nc1nc2ccccc2s1  -0.0654
17. CCCCC(CC)C(O)C1C=CC2C(=O)N(c3ccccc3)C(=O)C2N1Nc1ccc([N+](=O)[O-])cc1 (configuration not stated)  -0.0519
18. C=C[C@@H](COC(C)=O)NS(=O)(=O)c1ccc(Br)cc1  -0.0478
19. CC(C)CNC(=O)[C@@H]1c2ccccc2C(=O)N(Cc2cc(F)cc(C(F)(F)F)c2)[C@H]1c1ccc(CO)cc1  -0.0459
20. C=CC[C@@]12N=C(c3ccc(OCCCO)cc3)O[C@@H]1c1ccccc1N(CCS(=O)(=O)c1ccccc1)C2=O  -0.0303
21. CC(C)(C)OC(=O)CC[C@]1(C(=O)NCCN2CCOCC2)N=C(c2ccc(OCCCO)cc2)O[C@H]1c1ccccc1  -0.0203
22. C=C(/C(=C/C[C@@H](OC(=O)c1ccncc1)c1ccccc1OCCO)c1cc(C(=O)OC)ccc1OC)C(C)C  -0.012
23. C=CCOC(=O)[C@H]1[C@@H]2C(=O)O[C@@H](c3ccccc3)[C@@H](c3ccccc3)N2[C@@H](c2ccc(OCCOC(=O)[C@H]3C[C@H]4C(=O)N[C@@H](Cc5ccccc5)C(=O)N4[C@H]3c3cccc(OCCO)c3)cc2)[C@]12C(=O)Nc1ccc(I)cc12  0.0004
24. C=CCOC(=O)[C@@H]1[C@H]2C(=O)O[C@H](c3ccccc3)[C@H](c3ccccc3)N2[C@H](c2ccc(OCCOC(=O)[C@H]3C[C@H]4C(=O)N[C@@H](CCCC[N+](C)(C)C)C(=O)N4[C@H]3c3ccc(O)cc3)cc2)[C@@]12C(=O)Nc1ccc(I)cc12  0.0101
25. C=CCC(OC(C)=O)[C@@H]1[C@@H](N(Cc2cc3ccccc3o2)C(=O)Cc2ccc(F)cc2)c2cc(OCCCO)ccc2N1C(=O)c1ccc2ccccc2n1 (some centres not stated)  0.0179
26. CN(C)CCCNC(=O)[C@@H]1c2ccccc2C(=O)N(CC23CC4CC(CC(C4)C2)C3)[C@H]1c1ccc(CO)cc1  0.0215
27. C[C@H]1C2=C3C(CC[C@H]4C(OCc5ccc(F)cc5C(F)(F)F)OC[C@](C)([C@@H]34)N(C(=O)OC(C)(C)C)C2)C2COC(=O)OCC21 (some centres not stated)  0.0232
28. CCCN1C(=O)[C@]2(Cc3ccccc3)N=C(c3ccc(OCCCO)cc3)O[C@@H]2c2ccccc21  0.027
29. O=C1C2C=CC(C(O)c3cc(C(F)(F)F)cc(C(F)(F)F)c3)N(Nc3ccc([N+](=O)[O-])cc3)C2C(=O)N1c1ccccc1 (configuration not stated)  0.055
30. [N-]=[N+]=Nc1ccccc1[C@@H]1OC(c2ccc(OCCCO)cc2)=N[C@]1(CCS(=O)(=O)c1ccccc1)C(=O)NCCN1CCOCC1  0.0814
31. NCCCCCNC(=O)[C@@H]1C[C@@H]2C(=O)N[C@@H](CCCCN)C(=O)N2[C@@H]1c1cccc(OCCO)c1  0.0921
32. COC(=O)C1(Cc2ccccc2)C=C2C(=C(C(C)C)C(=O)C2C)CN1 (configuration not stated)  0.152
33. COc1ccc(C(O)C2C=CC3C(=O)N(c4ccccc4)C(=O)C3N2Nc2ccccc2)cc1OCc1ccccc1 (configuration not stated)  0.165
34. COC(=O)[C@@]1(Cc2ccc(OC)cc2)[C@H]2c3cc(C(=O)N(C)C)n(Cc4nc5ccccc5[nH]4)c3C[C@H]2CN1C(=O)c1ccccc1  0.343
35. O=C1c2ccccc2[C@](Cc2ccccc2I)(C(=O)NCCN2CCOCC2)[C@H](c2ccc(CO)cc2)N1Cc1ccccc1  0.359
